Screens as filed in PubChem.
This is a sample that favours compounds with a hit; in the whole collection about 1.5% have one here.
ABHD5 PLIN5 PPI – ABHD5-PLIN5 protein interaction inhibition; Q00G26+Q8WTS1; Split G. princeps luciferase complementation, luminescence, 4 h; AID 602281; inhibition, % at 4 µM; 360,000 tested, 0.78% active;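 active means inhibition above the mean inhibition across every tested compound plus 3 SD, cut at about 22% in these data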;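 further: 0% = DMSO only wells and the 100% control is not disclosed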
Target sequence (Q00G26 whole entry, looked up): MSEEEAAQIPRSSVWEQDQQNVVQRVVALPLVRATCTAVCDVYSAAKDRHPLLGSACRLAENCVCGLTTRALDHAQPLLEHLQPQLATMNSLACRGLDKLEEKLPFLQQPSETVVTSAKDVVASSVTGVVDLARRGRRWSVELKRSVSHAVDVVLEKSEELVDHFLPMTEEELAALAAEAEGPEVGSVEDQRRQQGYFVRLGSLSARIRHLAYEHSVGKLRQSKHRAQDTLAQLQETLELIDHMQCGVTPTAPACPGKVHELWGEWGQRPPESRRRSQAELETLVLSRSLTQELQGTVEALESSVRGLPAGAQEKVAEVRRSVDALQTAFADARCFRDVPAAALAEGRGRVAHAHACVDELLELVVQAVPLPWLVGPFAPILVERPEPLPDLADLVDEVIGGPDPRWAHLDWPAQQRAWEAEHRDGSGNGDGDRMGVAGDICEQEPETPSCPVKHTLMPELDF
Target sequence (Q8WTS1 whole entry, looked up): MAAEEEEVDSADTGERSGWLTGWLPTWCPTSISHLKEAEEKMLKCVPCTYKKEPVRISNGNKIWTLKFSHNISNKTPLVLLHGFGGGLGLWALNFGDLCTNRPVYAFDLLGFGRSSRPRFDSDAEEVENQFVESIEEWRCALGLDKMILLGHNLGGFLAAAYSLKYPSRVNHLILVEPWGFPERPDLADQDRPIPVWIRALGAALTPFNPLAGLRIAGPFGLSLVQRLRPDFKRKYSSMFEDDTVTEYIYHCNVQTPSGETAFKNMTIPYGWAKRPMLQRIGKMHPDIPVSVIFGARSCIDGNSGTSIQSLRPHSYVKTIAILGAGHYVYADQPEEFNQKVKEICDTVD
TLR4 MyD88 comp – TLR4-MyD88 interaction inhibition in cells | O00206+Q99836 | HeLa CL3-4 TLR4/MyD88 BLA complementation, FRET ratio | inhibition, % at 8.4 µM | 200,000 tested, 0.18% active | AID 861; in the data active means inhibition above about 25%;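 further: 0% = vehicle and 100% = reference inhibitor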
NOD2-RIPK2 inh – blocks binding of human NOD2 to RIPK2; CHO BLA complementation NOD2-RIPK2, CCF4 ratio; O43353; 360,000 tested, 0.38% active; AID 624267; inhibition, % at 4.98 µM; in the data active means inhibition above about 21%;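 further: 0% = vehicle only and 100% = reference blocker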
NTR1 ag – agonists of human neurotensin receptor NTR1; NTR1-U2OS beta-arrestin-GFP spot imaging, agonist mode; activation, % at 20 µM; 330,000 tested, 0.17% active; AID 493036;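 active means activation at or above 40% of the spot to cytoplasm intensity ratio, with at least 20 cells analyzed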;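 further: 0% = DMSO without peptide and 100% = 100 nM NTR1 peptide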
Beta2AR agonist – activates human beta-2 adrenergic receptor causing internalization; response, % (test concentration not listed); 340,000 tested, 0.43% active; Am2.2-beta2AR cells, FAP receptor internalization, flow cytometry; P07550;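 active means response above a set limit, near 3 SD of response in nonfluorescent compounds, cut at about 42% in these data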
TLR9-MyD88 block – inhibitors of human TLR9-MyD88 binding; CHO BLA complementation TLR9-MyD88, CCF4 FRET ratio; inhibition, % at 4.98 µM; 340,000 tested, 0.21% active; AID 504734;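 active means inhibition above the mean over all tested compounds plus 3 SD, cut at about 21% in these data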;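 further: 0% = DMSO only wells and 100% = clavulanate BLA inhibitor control wells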
NTR1 ag conf – confirmation of agonists of human NTR1; shares compounds with NTR1 ag; 480 tested, 38% active; activation, % at 20 µM; NTR1-U2OS beta-arrestin-GFP translocation imaging; AID 504550;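 active means mean activation at 20 µM of at least 40%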;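 further: 0% = DMSO without peptide and 100% = 100 nM NTR1 peptide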
Numbers without * were called inactive; x = no result shown.

SMILES	ABHD5 PLIN5 PPI	TLR4 MyD88 comp	NOD2-RIPK2 inh	NTR1 ag	Beta2AR agonist	TLR9-MyD88 block	NTR1 ag conf
O=c1cc(-c2ccc(O)cc2)oc2cc(O)c(C3OC(CO)C(O)C(O)C3O)c(O)c12 (centres undefined)	2.7	-8.1	-7.2	40.8*	-0.2	-2.1	52.3*
CC(=O)c1cccc(Nc2nc(-c3sc(C)nc3C)cs2)c1	-7.6	x	4.6	53.6*	28.2	-4.1	24.4
Cc1ccccc1-n1c(=O)[nH]c(=O)c2c(N)c(C(=O)c3ccc(Cl)cc3)sc21	4.7	-15.9	-11.0	40.2*	15.1	-0.8	10.0
CC(=O)Nc1ccc(/C=C/C(=O)c2ccc3c(c2)OCCO3)cc1	18.7	x	1.5	1.9	-2.8	4.4	x
O=C(COc1ccc([N+](=O)[O-])cc1)NNC(=O)C1COc2ccccc2O1 (centres undefined)	2.6	x	-9.4	x	x	-8.3	x
CC(C)CC1NC(=O)c2cc3ccccc3cc2-n2c1nc1cc(Cl)ccc1c2=O (centres undefined)	-2.2	x	-10.6	x	x	1.6	x
CCOC(=O)c1c(NC(C)=O)sc2c(OCC(O)CN(CC)CC)c(Br)ccc12 (centres undefined)	8.0	-3.1	0.5	53.1*	18.8	-1.9	46.7*
O=C1Nc2cc(C(=O)NCCCN3CCCC3)ccc2S/C1=C\c1ccccc1	13.4	x	-8.1	11.7	2.9	-12.5	x
CSc1nnc(NC(=O)C23CC4CC(CC(C4)C2)C3)s1	-5.8	x	4.5	51.5*	-6.7	2.4	53.2*
CC(C)c1ccc(/C=N/NC(=O)CN(c2cccc(Cl)c2Cl)S(C)(=O)=O)cc1	-2.9	-1.0	0.2	48.1*	4.0	-3.1	39.6
CC(C)NC(=O)C1(C)CN(S(C)(=O)=O)CC(=O)N1C1CC1 (centres undefined)	5.2	x	-6.9	x	x	x	x
O=C(Nc1ccc2c(c1)OCCO2)C(c1ccncc1)n1c(=O)c(-c2ccco2)nc2ccccc21 (centres undefined)	11.3	x	6.9	x	x	x	x
CC(C)(C)OC(=O)[C@H](Cc1ccccc1)NC(=O)c1nc[nH]c1C(=O)NC1CCN(C(=O)OC(C)(C)C)CC1	-6.9	-14.7	-1.8	44.9*	6.4	-7.1	28.2
CC(C)(C)OC(=O)NCCCCCNC(=O)c1[nH]cnc1C(=O)N[C@@H](Cc1ccccc1)C(=O)OCc1ccccc1	2.8	-8.2	20.7	53.1*	13.8	-3.8	22.9
CC1=C(C)CC(C(=O)c2ccccc2)C(C(=O)O)C1 (centres undefined)	-2.5	9.4	-3.0	-0.5	4.3	-5.0	x
COC(=O)COc1ccc(/C=N/NC(=O)CN(c2ccccc2OC)S(=O)(=O)c2ccccc2)cc1	7.0	x	1.3	74.6*	24.0	-5.7	75.6*
CN(Cc1ccccc1)C(=O)c1[nH]cnc1C(=O)N[C@@H](Cc1ccccc1)C(=O)OCc1ccccc1	7.8	-20.6	-1.3	41.8*	7.1	-7.5	2.2
COC(=O)c1cnn(-c2nc(OC)cc(OC)n2)c1C	-7.0	-18.6	-0.3	-0.2	-0.8	-6.0	x
N#Cc1cc(Oc2ccccc2)c(-n2nnc3ccccc32)cc1C#N	-3.8	8.6	-1.2	6.0	5.4	-0.4	x
CN(c1ccccc1)c1nc(N)c([N+](=O)[O-])c(Nc2cccc(F)c2)n1	1.4	x	5.4	44.1*	10.5	1.1	37.5
CCCC1NC(=O)c2cccnc2-n2c1nc1ccc(Br)cc1c2=O (centres undefined)	5.3	x	1.3	x	x	-0.8	x
CS(=O)(=O)N(CC(=O)N/N=C/c1ccccc1C(=O)O)c1cccc(Cl)c1Cl	5.9	x	1.4	0.9	9.6	-1.5	x
Cc1noc(C)c1-c1ccc(C(=O)Nc2ccccc2)c2occc12	0.5	x	2.3	x	x	x	x
COc1ccc(/C=C/C(=O)Nc2ccncc2)cc1OC	1.6	-10.4	-7.1	2.6	10.9	-9.3	x
COc1cccc(-c2csc(NC(=O)Nc3ccccc3)n2)c1	6.0	x	-8.9	72.5*	0.1	6.8	22.5
SMILES	ABHD5 PLIN5 PPI	TLR4 MyD88 comp	NOD2-RIPK2 inh	NTR1 ag	Beta2AR agonist	TLR9-MyD88 block	NTR1 ag conf
C#CCOCCOCCOCCNc1nc(N2CCOCC2)nc(N2CCN(C(=O)CCCCCCCCCCNC(=O)[C@H](CO)n3cc(CCCSC)nn3)CC2)n1	16.2	x	0.0	0.2	-2.3	1.2	x
COc1ccc(NC(=O)c2cc(-c3cc(F)ccc3OC(C)C)n[nH]2)c(C)c1	-3.9	x	1.9	x	x	x	x
CC1=C(C(=O)N(C)C)CC(CC(=O)NCc2cccs2)C(=O)N1Cc1ccc(C(C)(C)C)cc1 (centres undefined)	6.1	x	-1.8	x	x	x	x
CN(Cc1ccccc1)C(=O)CSc1nc2ccccc2c(=O)n1Cc1ccco1	3.9	-8.2	-1.2	7.0	-4.8	-6.4	x
COc1cccc(/C=N/NC(=O)CSc2nnc(C)n2-c2ccccc2)c1O	2.4	0.9	4.0	0.2	3.9	6.2	x
COc1ccc(/C=C/C(=O)c2cc(Cl)cc(Cl)c2O)c(OC)c1	0.1	x	-10.0	7.4	13.9	1.8	x
CC(C)S(=O)(=O)c1csc(NC(=O)Nc2cccc([N+](=O)[O-])c2)c1Cl	-3.9	x	2.2	50.4*	-1.4	3.2	10.6
CCOC(=O)c1ccc(NC(=O)C2CCCN(S(=O)(=O)c3ccc(F)cc3)C2)cc1 (centres undefined)	-4.3	0.9	5.0	53.4*	34.8	-9.9	22.2
CCOC(=O)c1cnn2c(N)c(C#N)cnc12	-5.7	-6.9	-3.9	1.7	-1.3	-5.1	x
COc1ccc(C(=O)C[C@@H]2OC3CCCCC3N2S(=O)(=O)c2ccc(C)cc2)cc1OC (some centres undefined)	-7.6	x	-19.5	x	x	x	x
CC(C)c1ccc(NC(=O)C2Cc3c(-c4cccc(F)c4)ccnc3O2)cc1 (centres undefined)	0.4	x	-5.0	x	x	x	x
O=C(N/N=C/c1c[nH]c2ccccc12)C1CC1(c1ccccc1)c1ccccc1 (centres undefined)	-0.1	-13.0	2.8	54.2*	7.2	-3.3	40.7*
O=C1CCCN1CCCNc1nc(NCc2ccccc2)nc2ccsc12	-3.0	x	-17.7	x	x	x	x
CCCCCC(=O)Nc1cccc(C2=NOC3(C2)C[C@H](C(N)=O)N(C(=O)COc2ccc(Cl)cc2)C3)c1 (some centres undefined)	-0.4	x	-5.8	41.6*	-4.6	-0.9	5.5
Cc1ccc(S(=O)(=O)N2CCN(c3ccc([N+](=O)[O-])c(NCCN4CCOCC4)c3)CC2)cc1	10.9	-7.3	0.9	-0.9	9.1	0.3	x
O=C(Nc1ccc(Cl)c(Cl)c1)Nc1nc(-c2ccccc2)cs1	0.7	0.7	0.3	47.1*	0.1	-8.5	20.8
O=c1[nH]c(=O)n(Cc2ccco2)c2c1C(C(F)(F)F)(C(F)(F)F)N=C(CCC1CCCCC1)N2	-1.4	-3.1	-5.9	45.6*	4.5	-4.7	21.5
